ERb coact inh = ER-beta (human) coactivator binding inhibition. Q92731. TR-FRET ER-beta LBD / SRC1-Cy5 peptide binding; receptor agonist-loaded with 1 µM estradiol. inhibition, % at 25.6 µM. actives 1.3% (n = 86,000);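 active = compounds whose percent inhibition of the receptor-coactivator binding signal exceeds about 50% in the single-dose screen, limit read from the data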;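 also: 0% = receptor plus peptide wells without compound and 100% = peptide-only wells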
Target sequence (Q92731 whole entry, looked up, the tested form may be a part): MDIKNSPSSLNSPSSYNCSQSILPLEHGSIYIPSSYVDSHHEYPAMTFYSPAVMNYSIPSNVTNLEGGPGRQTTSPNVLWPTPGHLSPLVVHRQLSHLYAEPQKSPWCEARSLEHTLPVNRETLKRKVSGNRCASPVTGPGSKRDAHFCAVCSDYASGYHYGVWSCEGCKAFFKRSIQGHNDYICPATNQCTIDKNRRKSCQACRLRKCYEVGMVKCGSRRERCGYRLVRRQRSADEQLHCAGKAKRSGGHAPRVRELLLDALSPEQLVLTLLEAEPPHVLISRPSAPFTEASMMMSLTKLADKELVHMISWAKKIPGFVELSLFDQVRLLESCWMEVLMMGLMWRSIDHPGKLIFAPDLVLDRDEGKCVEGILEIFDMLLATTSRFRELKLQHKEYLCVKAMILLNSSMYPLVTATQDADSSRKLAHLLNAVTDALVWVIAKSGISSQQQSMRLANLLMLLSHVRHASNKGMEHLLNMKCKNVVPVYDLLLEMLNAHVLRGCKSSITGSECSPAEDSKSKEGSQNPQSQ
Mac1 fbg enh = CD11b/CD18-fibrinogen binding enhancement. actives 0.07% (n = 93,000). P05107+P11215. K562 CD11b/CD18 adhesion to fibrinogen, ATPlite luminescence. activation, % at 10 µM;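 active = 10 µM primary screen giving 50% or more activity, confirmed by 40% or more on retest at that dose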
ERa coact pot = ER-alpha (human) coactivator binding potentiation; TR-FRET ERalpha-LBD/SRC-Cy5 coactivator binding, 2 h; 100 = basal binding, no effect; coactivator binding (% of control), % at 25.6 µM; actives 1.3% (n = 86,000); AID 639; in the data active = activity above about 200%;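 also: binding measured in presence of low estradiol as agonist stimulus; 0% = peptide alone without receptor and 100% = receptor with peptide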
FAK inh = FAK (human) kinase inhibition; Q05397; inhibition, %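 (tested at 7 µM)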; actives 0.84% (n = 97,000); biochemical FAK kinase activity assay; in the data active = inhibition above about 19%;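 also: 0% = DMSO and 100% = reference compound high control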
Mac1 fbg inh = CD11b/CD18-fibrinogen binding inhibition | P05107+P11215 | K562 CD11b/CD18 adhesion to fibrinogen, ATPlite luminescence; Mn2+ added to activate the integrin | inhibition, % at 10 µM | actives 0.54% (n = 93,000) | AID 1497;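 active = primary inhibition of 50% or more at 10 µM, then 40% or more on retest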
ERa SRC1 inh = ER-alpha (human) coactivator binding inhibition. inhibition, % at 25.6 µM. P03372. AID 629. actives 1.7% (n = 86,000). TR-FRET ER-alpha LBD / SRC-1 peptide, estradiol-bound; in the data active = inhibition above about 50%;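 also: 0% = receptor plus peptide control and 100% = peptide only without receptor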
Starred values were filed as active, the others as inactive; / = no result given; [ ] = another dose, or the depositor's remark. Shown are actives, neighbours in structure and some others; about 3.5% of the full set was active somewhere.

SMILES	ERb coact inh	Mac1 fbg enh	ERa coact pot	FAK inh	Mac1 fbg inh	ERa SRC1 inh
COc1ccccc1NC(=O)c1ccccc1NC(=O)c1cc(Cl)ccc1NC(=O)c1ccco1	41	-4	64	-2	-18	74*
Cc1ccc(-c2nn(CC(=O)NCc3cc(-c4nn(C)c(=O)c5ccccc45)ccc3C)c(=O)c3ccccc23)cc1	64*[fluorescence artefact?]	-2	66	0	9	88*[fluorescence artefact?]
CCOC(=O)CSc1ncnc2c1sc1nc(N3CCOCC3)c3c(c12)CCCC3	45	-2	165	1	13	41
O=C(c1ccco1)N1CCN(C(=O)c2sccc2-c2ccccc2)CC1	5	/	107	-8	/	2
Cc1ccc(-c2cc(C(=O)NC3=NCCS3)c3cc(Br)ccc3n2)o1	25	/	281*[fluorescence artefact?]	5	/	52*[fluorescence artefact?]
Cc1noc(C)c1COc1ccc(C(=O)OCC(=O)N2c3ccccc3NC(=O)C2(C)C)cc1	68*	-3	54	3	21	73*
COc1cccc(Cn2c(NCc3ccco3)nc3c2c(=O)n(C)c(=O)n3C)c1	0	/	93	/	/	-5
Cc1cc(C)n(CC(O)COc2ccccc2)n1 (stereo not given)	-1	/	101	-8	/	53*
Cc1cc(C)c2c(N)c(C(=O)c3ccccc3)oc2n1	-4	-2	116	2	21	2
Cc1cccc(N2CCN(C(=O)c3c(C)nn(Cc4ccccc4Cl)c3C)CC2)c1C	-6	-4	106	2	52*	-3
COc1ccccc1CNC(=O)c1cc2c(C)nn(Cc3ccc(F)cc3)c2s1	0	4	131	-3	-8	11
Cc1nc(CC(=O)O)c(-c2ccccc2)s1	-29	1	107	1	-8	-23
Oc1ccc(-c2cn3c(n2)SCC3)cc1	67*[fluorescence artefact?]	-2	114	-1	-28	-8
COc1ccc(-c2cn3c(C)c(C(=O)Nc4cccc(NC(C)=O)c4)sc3n2)cc1	21	/	158	-5	/	22
Cc1ccc(-n2cnc3cc(NCc4cccs4)ccc32)cc1	-2	-1	88	4	11	6
CC1=C(C)[N+](=O)C2(O)CCCCC2(C)N1[O-] (stereo not given)	-3	1	109	6	15	-8
O=C(Cc1cccs1)N1CCN(c2ccc(F)cc2)CC1	-7	/	111	0	/	-6
Cn1c(SCC(=O)Nc2sccc2C#N)nnc1-c1ccccc1	46	0	29	3	-5	53*
CC1(C)CC(=O)C2=C(C1)Nc1ccccc1N1C(=O)c3ccccc3C21 (stereo not given)	12	-7	105	-1	-8	-3
CCOC(=O)CSc1nc(N)c(C#N)c(-c2ccc(OCC)cc2)c1C#N	37	2	187	-47	3	34
COc1ccccc1OCCCCCc1c(C)n[nH]c1C	-5	-8	117	-2	62*	-8
Cc1nc2c(c(=O)n1CCC1=CCCCC1)c1nc3ccccc3nc1n2/N=C/c1ccco1	55*	52	105	13	-12	79*[fluorescence artefact?]
Oc1ccc(Nc2nc(-c3ccc4ccccc4c3)cs2)cc1	-10	28	71	3	16	-1
CN1CCc2nc(SCC(=O)Nc3ccc(F)cc3)c(C#N)cc2C1	49	-1	38	11	-6	83*
COc1ccc(CCNC(=O)Cc2cc(OCc3ccccc3)c(OC)cc2[N+](=O)[O-])cc1OC	/	1	/	2	7	/
SMILES	ERb coact inh	Mac1 fbg enh	ERa coact pot	FAK inh	Mac1 fbg inh	ERa SRC1 inh
C/C(N)=C(/C#N)C(=O)CSc1nnnn1-c1ccc(C)cc1	64*	-2	59	-2	8	51*[fluorescence artefact?]
Cc1cc(C)c(C#N)c(SCc2cc3c(cc2Cl)OCO3)n1	58*[fluorescence artefact?]	/	189	-2	/	56*[fluorescence artefact?]
CCOc1ccc(C(=O)Nc2ccc(N3CCCC3)cc2)cc1	/	103	/	17	-6	/
CCc1ccccc1NS(=O)(=O)c1ccc(SC)cc1	3	1	36	7	-3	66*[fluorescence artefact?]
COc1nc(Nc2ccc(-c3nc4ccccc4o3)cc2)nc(N2CCOCC2)n1	-8	/	73	9	/	62*[fluorescence artefact?]
O=C(CSc1nnc(-c2cccs2)n1-c1ccccc1)N1CCCc2ccccc21	-43	5	889*[fluorescence artefact?]	-79	-17	16
O=c1oc2ccc3ccccc3c2cc1-c1nnc(-c2ccccc2)o1	20	-3	68	-5	-11	65*[fluorescence artefact?]
O=C(COC(=O)C1CCN(S(=O)(=O)c2cc([N+](=O)[O-])ccc2Cl)CC1)Nc1ncc(Cl)cc1Cl	80*[fluorescence artefact?]	/	18	15	/	78*[fluorescence artefact?]
CC1(C)Cc2nc3sc4c(SCC(=O)NCc5ccco5)ncnc4c3cc2CO1	40	-3	289*[fluorescence artefact?]	5	17	26
CCSc1nnc(NC(=O)c2ccc(Br)s2)s1	28	2	396*[fluorescence artefact?]	-2	8	8
COc1cc(C(=O)Nc2sc3c(c2C(=O)NCc2ccco2)CCCC3)cc(OC)c1OC	-9	0	125	-2	-4	-14
O=C(COc1ccccc1)Nc1ccc2c(c1)nc1n2CCOC1	-6	-1	125	-4	-9	10
Cc1ccc(N2CC(C(=O)Nc3ccccn3)CC2=O)cc1 (stereo not given)	63*[fluorescence artefact?]	-4	93	1	2	5
O=C(NCCc1ccccc1)C1CCN(S(=O)(=O)N2CCCC2)CC1	4	0	113	/	20	0
Cc1nccn1CCC(=O)O	7	-2	115	/	-3	6
COc1ccc(/C=C/C(=O)Nc2cc(=O)n(C)c(=O)n2C)cc1	/	0	/	/	-18	/
CCC(=O)Oc1ccc(C/C(=N\O)c2ccc(O)cc2O)o1	78*[fluorescence artefact?]	-1	13	4	-2	70*[fluorescence artefact?]
O=C1Nc2ccc(F)cc2C12SCCS2	/	-1	/	2	17	/
COc1ccc(-c2nn(C)c(=O)c3ccccc23)cc1NC(=O)Cn1nc(C)c2ccccc2c1=O	50*[fluorescence artefact?]	75	287*[fluorescence artefact?]	1	-4	63*
COc1ccc(CCn2c(C)cc(C(=O)CSc3nnnn3-c3ccccc3)c2C)cc1OC	-30	0	190	3	2	65*[fluorescence artefact?]
O=C(CSc1nc(Nc2ccccc2)nc(N2CCOCC2)n1)N1CCc2ccccc21	4	6	209*	1	8	19
CSc1ccc(-c2nc(CSCC(=O)N3CCOCC3)c(C)o2)cc1	-5	-3	121	0	19	0
Cc1c(C(=O)Nc2ccncc2)sc2nc(-c3ccc(F)cc3)cn12	7	14	367*[fluorescence artefact?]	/	32	-6
CC(=O)Nc1cc(C(=O)N2CCN(C)CC2)ccc1Sc1ccc(C)cc1	-21	-1	103	-2	-39	2

High-throughput results deposited in PubChem BioAssay by several laboratories.
